Here are results for 65 molecules from PubChem BioAssay AID463173 (ICCB-Longwood Screening Facility, Harvard Medical School, 2010).

Hit rate of the full screen: of about 52,000 compounds, about 4,300 (8.3%) were called active. No stated cut-off is given here; in the data, active means survival mostly below about 52% (no sharp cut-off); inactive means mostly above about 56%. The list comes from a sample in which actives are over-represented; it also holds similar structures and randomly drawn compounds.

For the assay, the system named is DeltatarO mutant. The experiment in a line: growth inhibition of S. aureus wild type versus tarO mutant, primary screen, teichoic acid synthesis inhibitors, RN4220, OD600 (AID 463173). The settings on record: OD600, 18 h, stronger effect = lower value, screened at 18.75 µg/mL (by protocol).
As to `COC(=O)c1cc2sccc2n1CC(=O)Nc1cc(Cl)ccc1OC`, the survival was 99% (inactive).
As for `COc1ccc(NC(=O)COCc2cc(-c3ccco3)on2)cc1Cl`, the figure is 112% (inactive); as for `CC(C(=O)NCCSCc1cccc(Cl)c1)N(c1ccccc1)S(C)(=O)=O` (stereo not given), 61% (inactive); as for `CCOC(=O)C1=C(CN2CCN(c3ccc(Cl)cc3)CC2)NC(=O)NC1c1ccc(F)cc1` (stereo not given), 70% (inactive).
The same measure for `CCOc1ccc(/C=C/c2nc(C#N)c(N(C)C)o2)cc1`: 102% (inactive); for `O=C(Nc1ccc2nc(SCC(=O)N3CCOCC3)sc2c1)c1ccc(Br)cc1`: 83% (inactive); for `CCCCOc1ccc(C(=O)Nc2ccc3oc(-c4cccnc4)nc3c2)cc1`: 69% (inactive).
`COc1ccc(NC(=O)c2oc3ccc(S(=O)(=O)N4CCCCC4)cc3c2C)cc1`: the survival was 87% (inactive).
`Cc1ccc(S(=O)(=O)Nc2cc3c(C(=O)OCc4ccccc4)c(C)oc3c3ccccc23)c(C)c1`: the survival was 56% (inactive).
As for `Cc1ccc2onc(CC(=O)N3CCN(c4cc(Cl)ccc4C)CC3)c2c1`, the figure is 96% (inactive).
The same measure for `CCc1ccc(-n2c(=O)c3cccnc3n2CC(=O)N(CC)c2cccc(C)c2)cc1`: 94% (inactive).
The same measure for `CC(C)Oc1ccc(CNC(=O)CCCn2c(=O)c3cccn3c3ccccc32)cc1`: 45% (active); for `CCc1c(C)nc2nncn2c1NCc1ccc(OC)cc1`: 85% (inactive).
`CCOC(=O)c1noc2ncnc(N3CCN(c4cccc(Cl)c4)CC3)c12`: the survival was 83% (inactive).
The same measure for `COc1ccc(/C=C/C(=O)Nc2nc(-c3cccs3)ns2)cc1OC`: 48% (inactive).
The same measure for `CCOc1ccccc1NC(=O)Cc1noc2ccc(C)cc12`: 48% (inactive).
The same measure for `Cc1ccc(N2C(=O)CCSC23C(=O)N(Cc2ccc(F)cc2)c2ccccc23)cc1` (stereo not given): 90% (inactive); for `Cc1ccc(C)c(Cn2nnc(C(=O)NCc3ccc(Cl)cc3Cl)c2N)c1`: 62% (inactive); for `COc1ccc(-c2noc(CSc3nnc(-c4ccncc4)n3-c3ccc(C)cc3)n2)cc1OC`: 67% (inactive).
For `CCc1ccccc1NC(=O)N1CC(CC)Oc2ccc(Cl)cc21` (stereo not given), the survival is 44% (inactive).
As for `Cc1cc(C)c2oc(C(=O)Nc3ccc(S(=O)(=O)N4CCCCCC4)cc3)cc(=O)c2c1`, the survival is 62% (inactive).
Consider `O=C(O)c1cccc2cc[nH]c12`, for which the survival is 101% (inactive).
`COCCNc1oc(-c2ccc(OC)cc2)nc1C#N`: the survival was 54% (inactive).
The same measure for `N#Cc1cc2nc3c(nc2cc1C#N)-c1cccc2cccc-3c12`: 85% (inactive); for `COc1ccc(-n2c(-c3cccc(F)c3)nc3c(cnn3-c3ccc(C)cc3)c2=O)cc1`: 96% (inactive); for `Cn1nnnc1SCCCNCc1cccc(OCc2ccccc2)c1`: 85% (inactive).
As for `Cc1ccc(OCCSc2nc3ccc(NC(=O)c4ccco4)cc3s2)cc1`, the survival was 84% (inactive).
With `COc1cccc(C(=O)NC(=NCCc2c[nH]c3ccc(OC)cc23)Nc2nc(C)cc(C)n2)c1`, the survival is 55% (inactive).
With `Cc1c(C(=O)NCc2ccccc2)sc2nc3n(c(=O)c12)CCCCC3`, the survival is 56% (inactive).
As for `COc1ccc(-c2[nH]c(-c3ccccc3)nc2SCC(=O)NC2CCCC2)cc1`, the figure is 67% (inactive); as for `O=C(NCCc1ccccc1)c1cc(Sc2cccc(Cl)c2)nc2ccccc12`, 88% (inactive).
With `CN(C)C(=O)COc1ccc(S(=O)(=O)c2ccc(OCC(=O)N(C)C)cc2)cc1`, the survival is 109% (inactive).
Turning to `COc1ccc(-c2nn(CC(=O)NC3CCCC3)c3c2cnc2ccc(F)cc23)cc1`, the survival is 46% (active).
With `Cc1ccc(NC(=O)Cn2c(=O)n(Cc3nc(-c4ccccc4)no3)c(=O)c3cc4c(cc32)OCO4)cc1C`, the survival is 77% (inactive).
As for `Cc1ccc(NCc2nnc(SCc3cc(C)ccc3C)o2)c(C)c1`, the figure is 91% (inactive).
With `CCOC(=O)c1c(C)oc2nc(C)nc(NCCc3ccc(SC)cc3)c12`, the survival was 83% (inactive).
As for `O=C(Nc1ccccc1-c1nc2ccccc2s1)c1cc(Cl)cc(Cl)c1`, the figure is 84% (inactive).
For `CCN(CC)C(=O)c1sc2c(c1C)c(=O)n(-c1ccc(Cl)c(Cl)c1)c(=O)n2Cc1cc(=O)n2c(C)cccc2n1`, the survival is 32% (active).
The same measure for `Cc1ccc(Nc2c(-c3cccnc3)nc3ccc(Cl)cn23)cc1`: 83% (inactive).
In the case of `COc1cccc(N2CCN(C(=O)c3cnc4c(-c5ccc(F)cc5)c(C)nn4c3C)CC2)c1`, the survival is -5% (active).
With `COc1cccc(NC(=O)c2oc3ccccc3c2NC(=O)C2CCCCC2)c1`, the survival is 66% (inactive).
Turning to `CCCC(=O)Nc1cc(C)c(O)c(-c2nc3ncccc3o2)c1`, the survival is 91% (inactive).
As to `COc1ccccc1OC(C)C(=O)Nc1ccc(-c2nc3ccccc3s2)cc1` (stereo not given), the survival is 64% (inactive).
As for `CC(C)c1nn2c(=O)cc(COC(=O)c3ccc(NC(=O)COc4ccccc4)cc3)nc2s1`, the figure is 98% (inactive).
In the case of `COc1ccc(CN2C(=O)N(c3ccc(F)cc3)C(=O)C2CC(=O)Nc2cc(OC)cc(OC)c2)cc1` (stereo not given), the survival was 81% (inactive).
The same measure for `Cc1cc(NC(=O)c2cc(-c3ccc(Cl)c(Cl)c3)on2)n(-c2ccccc2)n1`: 63% (inactive).
The same measure for `COCCNC(=O)c1nn(-c2ccc(Cl)cc2)nc1CO`: 91% (inactive); for `CCc1ccc(OCc2nc(-c3ccc(-n4cccc4)cc3)no2)cc1`: 82% (inactive).
As for `CCOc1ccc(-c2cnc(NCc3cccc(Cl)c3)n2C)cc1`, the figure is 30% (active).
For `Cc1ccc(NC(=O)CSc2nnc3scc(-c4ccccc4)n23)cc1`, the survival is 15% (active).
The same measure for `CCCCNC(=O)CSc1nc(-c2ccc(OC)cc2)cc(C(F)(F)F)n1`: 66% (inactive); for `COc1cc(NC(=O)Nc2nnc(N3CCCCC3)s2)cc(OC)c1`: 68% (inactive).
On to `CCOC(=O)c1cnc2ccc(OCC)cc2c1N1CCN(c2cccc(Cl)c2)CC1`, for which the survival is 3% (active).
Regarding `COc1ccc(CNC(=O)c2ccc(CN3C(=O)C(C)=C(c4ccc(C)cc4)S3(=O)=O)cc2)cc1`, the survival was 89% (inactive).
In the case of `Cc1ccc(Cl)cc1N1CCN(S(=O)(=O)c2ccc3[nH]c4c(c3c2)CCCC4)CC1`, the survival is 72% (inactive).
The same measure for `COC(=O)c1c(NC(=O)c2ccc(Cl)c(Cl)c2)sc2c1CCCC2`: 63% (inactive); for `Cc1cccc(N2CCN(c3nc4ccc(C(=O)c5ccccc5)cc4n4cnnc34)CC2C)c1` (stereo not given): 76% (inactive).
Consider `Cc1cc(C)cc(NC(=O)CSc2nc3nccnc3c(=O)n2CCc2c[nH]c3ccccc23)c1`, for which the survival was 38% (active).
As for `CCc1c(C)sc2c1CCN(C(=O)Nc1ccc(F)c(Cl)c1)C2c1ccc(F)cc1` (stereo not given), the figure is 46% (active); as for `O=C(c1ccccc1F)N1c2nc(-c3ccco3)nn2C2(CCCCC2)[C@@H]2CCCC[C@@H]21`, 69% (inactive); as for `CCOC(=O)CSc1nc2cc3c(cc2c(=O)n1CCCCCC(=O)NCc1ccc(OC)cc1)OCO3`, 72% (inactive).
As for `COC(=O)CSc1nnc(C2CCCCC2)n1Cc1ccccc1`, the figure is 116% (inactive); as for `COc1cccc(NS(=O)(=O)c2ccc3[nH]cc(C(=O)NC4CCCCC4)c(=O)c3c2)c1`, 35% (active).
Regarding `Cc1cccc(N(C)C(=O)Cn2cnc3nc4c(cc3c2=O)CCCC4)c1`, the survival is 17% (active).
Turning to `COc1ccccc1C(=O)Nc1c(C(=O)N2CCN(c3ccc(F)cc3)CC2)oc2ccccc12`, the survival is 0% (active).
